Screening results: PubChem BioAssay, National Center for Advancing Translational Sciences (NCATS)
TDP1 cell CPT = DT40-hTDP1 cell growth loss with CPT; chicken DT40 Tdp1-/-;hTDP1 cells + 20 nM CPT, ATP luminescence, 48 h; Potency, µM (titrated, usually from 46.2 µM), without a hit: at the top dose activity change, negative = growth inhibition, most hits filed as inhibitors; 12% of 420,000 active; further: potency means the concentration at half of the fitted maximal effect; nearly all actives have a fitted effect of over 55% in size
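Cell growth measured by CellTiter-Glo luminescence after a minimum 48 h, 37 C compound exposure with 20 nM CPT in Tdp1-knockout DT40 cells stably expressing hTDP1, seeded 400/well; qHTS titration format.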
IL1B secr inh = blocks inflammasome-driven IL-1 beta release; THP-1 LPS/ATP IL-1B secretion, AlphaLISA, 16 h; hits give low values; activity change, % at 57.5 µM; 4.7% of 360,000 active; AID 743279; in the data active means activity change below about -50%; inconclusive means mostly about -30% to -49%
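Secreted IL-1B measured by AlphaLISA bead assay after 16 h compound exposure of THP-1 cells; compounds (final up to 57.5 uM) added 1 h before LPS (250 ng/mL) and ATP (1.25 mM) stimulation; lower signal means less secretion.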
Giardia killer = kills Giardia lamblia; AID 540267; Giardia lamblia trophozoite viability; activity change, % at 7.66 µM, hits read low; 0.15% of 340,000 active; in the data active means activity change below about -80%; inconclusive means between about -30% and that limit;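 further: parasites exposed to compound for two days anaerobically before the ATP read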
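Anaerobic 48 hrs incubation at 37 deg C of 100 trophozoites/well with test compounds; ATPLite 1-Step luminescence, 15-30 min RT, reports cellular ATP as viability.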
ELG1 repair inh = blocks ELG1-dependent DNA repair in HEK293T cells | AID 504467 | HEK293T ELG1-luciferase reporter, luminescence, 16 h; DNA damage induced by 5-fluorouridine | 2.3% of 330,000 active | Potency, µM (top dose mostly 46.1 µM), for inactives: at the highest dose activity change, negative = inhibition, hits mostly inhibitors; further: potency means the concentration at half of the fitted maximal effect; nearly all actives have a fitted effect of over 55% in size
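Reporter activity after DNA damage by 5-fluorouridine is monitored. Compound-treated cells incubate 16 hr at 37 °C, then ONE-Glo is added for 30 min before luminescence reading.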
TDP1 cell noCPT = qHTS for Inhibitors of human tyrosyl-DNA phosphodiesterase 1 (TDP1): qHTS in cells in absence of CPT | DT40 Tdp1-/- hTDP1 cells, no CPT, ATP luminescence, 48 h | Potency, µM (doses to about 46.2 µM), for inactives: at the top dose activity change, negative = growth inhibition, usual class: inhibitors | 15% of 420,000 active | AID 686978, 2013; further: potency means the concentration at half of the fitted maximal effect; nearly all actives have a fitted effect of over 55% in size
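Growth of hTDP1-complemented DT40 Tdp1-knockout cells is measured by ATP luminescence after at least 48 hr compound exposure at 37 °C, with DMSO substituting for the 20 nM CPT used in the parallel screen.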
TDP1 inh = TDP1 (human) enzyme inhibition. Q9NUW8. recombinant TDP1, AlphaScreen DNA substrate cleavage. Potency, µM (top dose mostly 130 µM), inactives show top-dose activity change, negative = inhibition, hits mostly inhibitors. 0.28% of 350,000 active; further: potency means the concentration at half of the fitted maximal effect; nearly all actives have a fitted effect of over 40% in size
Target sequence (Q9NUW8 whole entry, looked up): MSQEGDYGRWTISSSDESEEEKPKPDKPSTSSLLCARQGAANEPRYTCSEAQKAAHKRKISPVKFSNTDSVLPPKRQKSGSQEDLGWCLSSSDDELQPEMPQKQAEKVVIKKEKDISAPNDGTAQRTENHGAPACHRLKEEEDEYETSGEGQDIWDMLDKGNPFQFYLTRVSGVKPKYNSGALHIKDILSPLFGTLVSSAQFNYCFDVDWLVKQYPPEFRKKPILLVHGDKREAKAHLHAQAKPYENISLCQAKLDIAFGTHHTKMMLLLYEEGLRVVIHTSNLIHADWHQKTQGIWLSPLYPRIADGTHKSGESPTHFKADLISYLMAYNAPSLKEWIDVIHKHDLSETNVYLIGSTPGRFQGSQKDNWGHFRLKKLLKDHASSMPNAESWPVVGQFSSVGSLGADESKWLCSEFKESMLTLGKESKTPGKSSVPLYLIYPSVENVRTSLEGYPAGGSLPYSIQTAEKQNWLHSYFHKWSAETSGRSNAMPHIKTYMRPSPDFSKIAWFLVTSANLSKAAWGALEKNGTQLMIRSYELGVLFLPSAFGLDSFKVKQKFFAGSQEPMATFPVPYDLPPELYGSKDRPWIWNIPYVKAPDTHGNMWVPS
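Steps: enzyme plus compound, 15 min RT; add biotin/phosphotyrosine-FITC oligonucleotide (15 nM final), react 5 min; add donor/acceptor beads (10 ug/ml final), 10 min; read AlphaScreen. Tdp1 at 1 nM final.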
Starred values were filed as active, the others as inactive; ? = inconclusive; . = not tested or not shown; [ ] = another dose, or the depositor's remark. Sampled rows, rich in hits. Any-hit rate of the full collection: about 19%. Unless noted, the call rests on the fitted dose curve; in most records, active means well fitted curve in the direction sought with a large enough effect; inconclusive means small, poorly fitted or top-dose-only effect, or another doubt; inactive means no such curve, though single readings can be large; an effect the other way counts as inactive or inconclusive. On the % scale 0 is the no-effect control and ±100 the full control effect.

SMILES | TDP1 cell CPT | IL1B secr inh | Giardia killer | ELG1 repair inh | TDP1 cell noCPT | TDP1 inh
CC1=C(c2ccc(C(C)C)cc2)S(=O)(=O)N=C1N1CCN(c2ccc(F)cc2)CC1 | 21µM* | . | . | . | 10µM* | -3%
O=C(CN1CCCN(S(=O)(=O)c2ccc(Br)cc2)CC1)Nc1cccc(C(F)(F)F)c1 | 21µM* | . | . | . | 12µM* | 11%
C=CCNC(=S)Nc1cccc2[nH]ncc12 | -2% | 21 | -16 | -7% | -3% | 6%
CC(=O)NC(c1ccccc1)c1nc(-c2ccccc2)cs1 (stereo not drawn) | ? | 3 | . | . | -8% | .
Cc1ccc2oc(C(=O)N(Cc3sccc3C)C3CCS(=O)(=O)C3)c(C)c2c1 (stereo not drawn) | 5.8µM* | . | . | . | 5.2µM* | 5%
CC1(C)N([O-])C2=C(CCCC2)[N+]1=O | 3% | 17 | -18 | 3% | -1% | -8%
CCOc1ccccc1NS(=O)(=O)c1cn(C)nc1C | 15% | 5 | 13 | -1% | 15% | 3%
CCOC(=O)C1CCN(S(=O)(=O)c2ccc3[nH]c4c(c3c2)CCCC4)CC1 | ? | 44 | 13 | -24% | -19% | 8%
CC(C)CNC(=O)/C(C#N)=C1\N=C(NC(=O)c2ccco2)c2ccccc21 | ? | 0 | -19 | -17% | ? | 5%
Cc1cccc(Nc2nc(N)c([N+](=O)[O-])c(N3CCOCC3)n2)c1 | -2% | -22 | -13 | ? | ? | 2%
O=C(NCc1ccc2c(c1)OCO2)c1ccc(CS(=O)Cc2ccc(Cl)cc2)o1 (stereo not drawn) | -12% | -69* | -16 | ? | -15% | 3%
CCOc1ccc(N2C(N)=NC(N)=NC2(C)C)cc1 | ? | 13 | -17 | -27% | 6.5µM* | 2%
CCOc1ccc(NC(=O)CSC2=Nc3ccccc3C3=NC(Cc4ccccc4)C(=O)N23)cc1 (stereo not drawn) | ? | . | . | . | ? | -1%
NC(COCc1ccccc1)c1csc(Nc2ncccn2)n1 (stereo not drawn) | -6% | -24 | . | . | ? | .
COc1cccc(N2C(N)=NC(N)=NC2(C)C)c1 | 5.2µM* | 11 | 5 | 7% | 1µM* | 6%
COc1ccc(CNCCC(c2ccc(OC(C)C)cc2)C(C)C)cc1OC (stereo not drawn) | ? | -98* | -6 | -8% | 16µM* | 2%
Cc1ccccc1Sc1ncnc2onc(C)c12 | 23µM* | -52* | 9 | -3% | 23µM* | -5%
Cc1ccc(C(=O)NC2(C(F)(F)F)C(=O)Nc3c2c(=O)[nH]c(=O)n3CCc2ccccc2)cc1 (stereo not drawn) | 10% | . | . | . | 10% | 1%
Cc1nnc(-c2ccc(Oc3ccc(Br)cc3)c([N+](=O)[O-])c2)o1 | ? | 13 | 11 | -10% | 13µM* | 3%
ClCCn1c(CCl)nc2ccc(Cl)cc21 | ? | 20 | . | . | 16µM* | .
Cc1cccc(N=C2NC(=O)/C(=C/c3cccn3C)S2)c1 | ? | 7 | -9 | -1% | 18µM* | 10%
Cc1nccn1CC(O)COc1ccc(Cl)cc1Cl (stereo not drawn) | ? | -3 | -27 | -3% | 15µM* | .
COc1ccc(-c2nc(N3CCN(C)CC3)sc2-c2ccc(OC)cc2)cc1 | ? | -20 | 0 | 2% | 29µM* | 20%
COC(=O)C/C=C\[C@@H](C)[C@@H](/C=N\OC[C@@H]1O[C@H](c2ccccc2)C=C[C@@H]1Oc1ccc(OC)cc1)NS(=O)(=O)c1ccc(C)cc1 | . | . | . | . | . | 4%[21 µM]
COc1cccc(CN(C(=O)c2oc3ccc(Br)cc3c2C)C2CCS(=O)(=O)C2)c1 (stereo not drawn) | 15µM* | . | . | . | 16µM* | 4%
SMILES | TDP1 cell CPT | IL1B secr inh | Giardia killer | ELG1 repair inh | TDP1 cell noCPT | TDP1 inh
COCCN(C(=O)c1cccc(N2C(=O)CCC2=O)c1)c1nc(-c2ccc([N+](=O)[O-])cc2)cs1 | ? | -11 | 33 | 5.8µM* | 21µM* | -3%
CCOc1ccc(C2=NC(c3cccs3)=Nc3ccc(CC)cc3N2)cc1OCC | ? | . | . | . | 18µM* | 12%
O=C(O)c1ccc2c(c1)N(Cc1ccccc1)C(=O)c1ccccc1S2 | 11% | 25 | 5 | -2% | 12% | 4%
Cc1cc(=O)oc2cc(OCC(=O)N3CCN(c4ccccc4)CC3)ccc12 | -12% | 0 | -12 | 1% | 0% | 1%
N#C/C(=C\c1c(N2CCCCC2)nc2ccccn2c1=O)C(=O)NC1CCS(=O)(=O)C1 (stereo not drawn) | -3% | -6 | 5 | -2% | -8% | 6%
CCOc1ccccc1NC(=O)CCc1c(C)nn(-c2ccc(N3CCCCC3)nn2)c1C | 23µM* | -14 | -24 | ? | 16µM* | 6%
CCOC(=O)c1ccc(NC(=O)Nc2nc3ccccc3s2)cc1 | ? | -10 | . | . | ? | .
CN1CCN(Cc2cccc(Oc3ccc(Cl)cc3)c2)CC1 | 29µM* | ? | 8 | ? | ? | 0%
CCc1nc2c(OCc3ccccc3)cccn2c1N(C)C(=O)C(C)C | ? | 213 | . | . | ? | .
Cc1nnc(NC(=O)c2ccc(S(=O)(=O)C(F)F)cc2)s1 | -13% | -8 | -25 | ? | -1% | 0%
COC(=O)CSc1nnc(CNC(=O)c2cc(OC)cc(OC)c2)n1-c1ccc(F)cc1 | 2% | ? | 11 | -6% | 1% | 1%
O=C(CCNC(=O)C1CCN(S(=O)(=O)c2ccc(F)cc2)CC1)NCc1ccccn1 | 1% | -3 | . | . | 0% | .
CCC(=O)NC(c1ccc(F)cc1)c1cc(Cl)c2cccnc2c1O (stereo not drawn) | . | . | . | . | . | 0%
CCCCN(C(=O)Cc1ccc2c(c1)OCCO2)c1c(N)n(CCC)c(=O)[nH]c1=O | 0% | 22 | -4 | 5% | 3% | 1%
OC(c1ccc(-c2ccccc2)cc1)c1ncc(-c2ccc(F)cc2)[nH]1 (stereo not drawn) | 29µM* | 27 | . | . | ? | .
CCOc1ccccc1NC(=O)COC(=O)c1cn(CC)c2nc(C)ccc2c1=O | 18µM* | . | . | . | ? | 2%
CCOc1ncccc1C(=O)Nc1ccc(C)c(S(=O)(=O)N2CCCCCC2)c1 | 18µM* | -4 | ? | 21µM* | ? | -5%
CCN1C(=O)C(C(=O)c2ccccc2)SC1=S (stereo not drawn) | ? | 1 | -14 | ? | ? | 2%
